# Screens from PubChem.
# HP1b chromo inh: HP1-beta chromodomain-methylated histone interaction inhibition | P83916 | AlphaScreen HP1-beta / biotin-H3K9me3 peptide binding | Potency, µM (highest dose often 114 µM), most hits filed as inhibitors | 390,000 tested, 0.56% active; further: nearly all actives have a fitted effect of over 70% in size
#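 Compound inhibition of the preformed complex between 50 nM HP1-beta and 50 nM biotinylated H3K9me3 peptide was read by AlphaScreen. Buffer was PBS pH 7.4 with 0.01% Tween-20. Incubations ran 30 min at room temperature, with 10 ug/mL donor/acceptor beads.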
# L3MBTL1 block: blocks human L3MBTL1 | Q9Y468 | AlphaScreen L3MBTL1–H3K9me1 peptide binding | Potency, µM (top dose mostly 57.1 µM), actives largely listed as inhibitors | 230,000 tested, 0.66% active | AID 485360; further: nearly all actives have a fitted effect of over 60% in size
#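 First, the protein-peptide complex forms for 30 min at room temperature (L3MBTL1 50 nM, biotinylated H3K9me1 peptide 75 nM). Next, compounds are pin-transferred and incubated 30 min. Finally, AlphaScreen beads are added and read after 30 min.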
# G9a inh: G9a (human) methyltransferase inhibition; 350,000 tested, 8.8% active; Potency, µM (titrated, usually from 102 µM), usual class: inhibitors; G9a H3K9 monomethylation, AlphaScreen, 2 h; Q96KQ7; further: nearly all actives have a fitted effect of over 75% in size
#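 AlphaScreen read-out: biotin-H3K9 peptide (500 nM) methylation by 20 nM enzyme with 20 uM SAM, 2 h at room temperature after 15 min compound preincubation; anti-monomethyl H3K9 antibody plus donor/acceptor beads, 10 min dark.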
# BAZ2B inh: blocks human BAZ2B; Potency, µM (doses to about 114 µM), most hits filed as inhibitors; AlphaScreen BAZ2B-H3K14Ac peptide displacement; 360,000 tested, 4.4% active; further: nearly all actives have a fitted effect of over 60% in size
#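 AlphaScreen luminescence quantifies BAZ2B engagement of H3K14Ac peptide; the protein and biotinylated peptide are both at 50 nM final, buffer PBS pH 7.4 with 0.01% Tween-20, all steps at room temperature.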
# JMJD2A Tudor inh: blocks the human JMJD2A Tudor domain | Potency, µM (doses to about 114 µM), most hits filed as inhibitors | AlphaScreen JMJD2A-Tudor / H3K4me3 peptide binding | O75164 | AID 504339 | 390,000 tested, 4.4% active; further: nearly all actives have a fitted effect of over 50% in size
# GLS inh: blocks human kidney-isoform glutaminase activity. GLS enzymatic activity, qHTS titration. Potency, µM (doses to about 45.5 µM), hits mostly inhibitors. 410,000 tested, 0.21% active. AID 624170
# Target sequence (O94925 whole entry, looked up, canonical isoform): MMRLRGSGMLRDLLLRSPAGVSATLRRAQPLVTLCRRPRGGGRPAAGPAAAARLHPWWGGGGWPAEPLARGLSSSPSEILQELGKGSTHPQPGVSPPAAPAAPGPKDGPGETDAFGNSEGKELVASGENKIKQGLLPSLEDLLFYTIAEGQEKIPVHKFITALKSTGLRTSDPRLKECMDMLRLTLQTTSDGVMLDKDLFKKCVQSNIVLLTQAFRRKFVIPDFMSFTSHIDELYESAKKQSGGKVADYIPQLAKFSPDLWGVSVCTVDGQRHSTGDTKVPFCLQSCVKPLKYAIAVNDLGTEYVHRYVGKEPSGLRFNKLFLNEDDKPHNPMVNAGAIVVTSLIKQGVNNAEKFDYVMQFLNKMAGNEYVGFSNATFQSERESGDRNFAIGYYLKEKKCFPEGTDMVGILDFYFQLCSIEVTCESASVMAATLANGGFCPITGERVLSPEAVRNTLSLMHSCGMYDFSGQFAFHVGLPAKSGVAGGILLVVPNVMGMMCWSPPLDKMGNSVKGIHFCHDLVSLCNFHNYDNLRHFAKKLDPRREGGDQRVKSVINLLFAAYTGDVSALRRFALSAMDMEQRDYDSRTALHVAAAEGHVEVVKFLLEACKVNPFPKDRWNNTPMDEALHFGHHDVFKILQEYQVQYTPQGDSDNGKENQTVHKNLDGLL
#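 hKGA in 45 mM KH2PO4 (pH 8.2), 0.02% Tween-20 with compound, then 1mM L-Glutamine (stock as added) plus glutamate oxidase/HRP/Amplex red coupling mix. Fluorescence read initially and after 30 min at RT; signal change reflects glutamate formation.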
# Hits are given with their value; - = inactive; ? = inconclusive; . = no result given; [ ] = dose if it differs, or a comment. Most compounds without a hit are left out; they make up all but 10% or so of the library. The call rests on the fitted dose curve; in most records, active means well fitted curve in the direction sought with a large enough effect; inconclusive means small, poorly fitted or top-dose-only effect, or another doubt; inactive means no such curve, though single readings can be large; an effect the other way counts as inactive or inconclusive.
SMILES,HP1b chromo inh,L3MBTL1 block,G9a inh,BAZ2B inh,JMJD2A Tudor inh,GLS inh
O=C(CN1CCN(c2ccccn2)CC1)N1c2ccccc2Sc2ccc(C(F)(F)F)cc21,15.8µM,-,?,22.4µM,2µM,.
COCc1c(C(=O)N2CCN(S(=O)(=O)c3ccccc3Cl)CC2)oc2ccccc12,-,-,-[12.7 µM],-,-,-
Cc1cc2c(s1)c1cnn(Cc3ccc(C(F)(F)F)cc3)c(=O)c1n2C,.,.,.,.,-,.
CC(=O)c1ccccc1OCCCCN1CCCCC1,?,-,25µM,?,25µM,-
CC[n+]1ccccc1/C=C1\Sc2ccc(C)cc2N1C,-,.,-[0.501 µM],?,?,-
O=C(O)c1nccnc1C(=O)Nc1ccc(S(=O)(=O)N2CCOCC2)cc1,-,-,45µM,-,?,-
COc1ccc(CNC(=O)CS(=O)Cc2nc(-c3ccccc3C)oc2C)cc1 (stereo unspecified),-,.,?,-,-,-
Cc1ccc(C)c(N2CCN(C(c3ccncc3)c3nnnn3Cc3ccccc3)CC2)c1 (stereo unspecified),-,-,3.16µM,?,79.4µM,-
CCOC(=O)c1[nH]c2ccc(OC)cc2c1NC(=S)N1CCN(c2ccccc2OC)CC1,-,-,79µM,-,?,-
O=C(Nc1nccs1)c1ccc2nccnc2c1,-,-,-,-,79µM,-
Cc1ccc(C)c(S(=O)(=O)Nc2ccc(O)c(C(=O)O)c2)c1,?,-,?,.,-,-
CC1CCc2nc3ncn(Cc4ccc(Cl)cc4)c(=O)c3cc2C1 (stereo unspecified),-,.,-,-,-,-
COCc1n[nH]c(=S)n1-c1ccccc1,-,.,39.8µM,-,39.8µM,-
Cc1nc2sc(C(c3ccco3)N3CCN(c4cccc(Cl)c4)CC3)c(O)n2n1 (stereo unspecified),-,-,13µM,?,?,-
COc1cc(C(=S)N2CCCC2)cc(OC)c1O,-,.,32µM,-,-,-
O=C(N/N=C/c1cccc([N+](=O)[O-])c1)c1ccc2nc[nH]c2c1,-,.,-,-,-,-
OC(COCc1ccccc1)COCc1ccccc1,-,.,.,.,-,-
COc1ccc(N2CCN(C(=O)CCS(=O)(=O)c3cc4c(cc3Cl)NC(=O)CO4)CC2)cc1,-,.,-,-,?,-
CCC(=O)NC(=S)NNC(=O)c1ccc(O)cc1,-,-,.,-,20µM,-
O=C(/C=C/c1ccccc1)C1=C(O)C(=O)N(CCO)C1c1cccc([N+](=O)[O-])c1 (stereo unspecified),-,-,?,-,-,-
O=C1C=CC(=O)N1N(c1ccccc1)c1ccccc1,?,-,1.78µM,31.6µM,17.8µM,-
Cc1ccc(C2=CC(c3ccccc3F)n3c(nc4ccccc43)N2)cc1C (stereo unspecified),-,.,?,-,-,-
COC(=O)C1CCN(C(c2ccccc2Cl)c2sc3nc(-c4ccco4)nn3c2O)CC1 (stereo unspecified),-,.,-,-,-,-
Cc1noc(C)c1-c1ccc2ncnc(NCc3ccc(C(F)(F)F)o3)c2c1,.,.,.,.,-,.
COc1cccc(NC(=S)Nc2ccc(O)cc2)c1,-,.,8.9µM,?,-,-
SMILES,HP1b chromo inh,L3MBTL1 block,G9a inh,BAZ2B inh,JMJD2A Tudor inh,GLS inh
CCn1c(=O)c2cc(C(=O)Nc3cccc(C(F)(F)F)c3)sc2c2ccccc21,-,.,-,-,-,-
O=C(O)c1ccc(N=N/C(=N\Nc2ccc(C(=O)O)cc2)c2ccccc2)cc1,?,?,?,28µM,50µM,-
CCCCOc1ccc(C2=NC(c3ccccc3)=Nc3ccc(OC)cc3N2)cc1,-,.,-,-,-,-
CC(C)n1c(-c2ccco2)csc1=Nc1cccnc1,?,-,13µM,28µM,56µM,-
O=[N+]([O-])c1ccc(N2CCN(c3ccc(F)cc3)CC2)cc1,-,.,-,-,-,-
CCn1c(=O)c2cc(C(=O)NCc3ccc(F)cc3Cl)sc2c2ccccc21,-,.,-,-,-,-
CN(Cc1ccccc1)Cc1nc2c([nH]1)c(=O)[nH]c(=O)n2C,-,-[11.4 µM],-[12.7 µM],-,1µM,-
O=C1CCN(CCc2ccccc2)CCN1C(CSc1ccc(Br)cc1)c1ccccc1 (stereo unspecified),-,.,.,.,?,.
CC(=O)c1ccc(N=c2scc(C)n2C(C)C)cc1,-,.,45µM,?,?,-
CC(=O)n1cc(N(C(=O)CCl)c2ccccc2)c2ccccc21,-,-,.,-,-,-
Cc1ccc(S(=O)(=O)CCC(=O)Nc2cc(Cl)ccc2-n2cncn2)cc1,-,-,56.2µM,-,-,-
Cn1c(=O)c2c(nc(CN3CCN(C(=O)c4ccco4)CC3)n2Cc2ccc(F)cc2)n(C)c1=O,-,.,?,-,-,-
CC1CCN(c2ccccc2NC(=O)c2ccc(N3CCOCC3)c([N+](=O)[O-])c2)CC1,-,-,-,-,-,-
COCCN(C(=O)CSCc1ccccc1)c1c(N)n(Cc2ccccc2)c(=O)[nH]c1=O,-,.,?,-,-,-
CCOc1ccccc1NC(=O)CSc1nc2c([nH]c3ccccc32)c(=O)n1-c1ccccc1,-,.,-,-,-,-
CCN1CCN(c2ccc(S(=O)(=O)N3CCCCC3)cc2NC(=O)/C=C/c2ccc([N+](=O)[O-])cc2)CC1,?,-,17.8µM,?,?,-
C/C(=N\Nc1ccc([N+](=O)[O-])cc1)c1ccc(-n2nncc2C)cc1,-,-,-,-,-,-
O=C(Cc1ccccc1)NCC(=O)OCC(=O)c1ccc2ccccc2c1,-,.,.,.,-,.
N#CC1=C(N)SC(N)=C(C#N)C1c1ccc([N+](=O)[O-])cc1,-,-,8.9µM,-,56µM,-
Cc1cccc(C(=O)Oc2c(Sc3ccccc3)c(C)nn2C(C)(C)C)c1,-,.,-,-,-,-
Clc1ccc(OCCCNCc2ccccc2)c2ccccc12,?,-,.,50µM,28µM,-
CCCN1CCC(NC(=S)Nc2ccc([N+](=O)[O-])cc2)CC1,-,-,.,-,-,-
CC(C)C[C@@H](CN)NC(=O)c1nc[nH]c1C(=O)N[C@@H](C)C(=O)CNC[C@H](C)NC(=O)c1nc[nH]c1C(=O)N[C@@H](CC(=O)O)C(=O)O,-,.,.,.,56µM,-
COc1cccc(NS(=O)(=O)c2ccc3[nH]cc(C(=O)NC(C)c4ccccc4)c(=O)c3c2)c1 (stereo unspecified),-,.,-,.,?,-
Fc1ccccc1N1CCN(c2c3c(nc4nncn24)CCC3)CC1,-,.,-,-,-,-
O=[N+]([O-])c1ccc(Nc2cccc(F)c2)nc1,-,-,50µM,-,-,-
CN1CCc2c(sc(NC(=O)c3ccc(S(=O)(=O)N4CCOCC4)cc3)c2C(N)=O)C1,-,-,40µM,-,-,-
